From ChEMBL document CHEMBL3433997, “St. Jude Leishmania screening dataset” (2016)

Tests used:
Format in all cases: functional
[1] = target: Solute carrier family 2, facilitated glucose transporter member 1 (Homo sapiens) (UniProt P11166); experiment: ST_JUDE_LEISH: Cytotoxicity at 2uM final concentration against transgenic Leishmania Mexicana promastigotes LmGLUT1 that are glucose transport deficient and complemented with the human glucose transporter GLUT1. Activity is measured by DNA content using SYBR green in vitro
Sequence of Solute carrier family 2, facilitated glucose transporter member 1 (Homo sapiens) (P11166 whole entry): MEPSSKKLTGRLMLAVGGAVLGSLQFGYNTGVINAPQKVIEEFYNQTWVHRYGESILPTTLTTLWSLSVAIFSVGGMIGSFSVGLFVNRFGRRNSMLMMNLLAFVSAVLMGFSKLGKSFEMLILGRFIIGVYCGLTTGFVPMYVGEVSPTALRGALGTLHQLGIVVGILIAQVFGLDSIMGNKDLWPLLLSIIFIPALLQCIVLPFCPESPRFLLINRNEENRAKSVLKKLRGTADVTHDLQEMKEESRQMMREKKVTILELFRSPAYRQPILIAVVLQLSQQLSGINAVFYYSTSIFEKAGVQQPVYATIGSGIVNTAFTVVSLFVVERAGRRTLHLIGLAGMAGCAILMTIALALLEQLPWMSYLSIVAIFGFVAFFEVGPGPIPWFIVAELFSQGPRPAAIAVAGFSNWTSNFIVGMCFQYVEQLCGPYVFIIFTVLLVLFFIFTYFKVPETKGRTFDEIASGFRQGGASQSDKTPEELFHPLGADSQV

[2] = target: Hexose transporter 1 (Plasmodium falciparum) (UniProt O97467); experiment: ST_JUDE_LEISH: Cytotoxicity at 2uM final concentration against transgenic Leishmania Mexicana promastigotes LmPfHT that are glucose transport deficient and complemented with the Plasmodium falciparum hexose transporter. Activity is measured by DNA content using SYBR green in vitro
[3] = target: Glucose transporter (Leishmania mexicana) (UniProt O61059); experiment: ST_JUDE_LEISH: Cytotoxicity at 2uM final concentration against transgenic Leishmania Mexicana promastigotes LmGT2 that are glucose transport deficient and complemented with the L. Mexicana glucose transporter 2. Activity is measured by DNA content using SYBR green in vitro

Structure (SMILES): CC(C)(C)C(=O)Nc1c(-c2cc(=O)oc3cc4c(cc23)CCC4)oc2ccccc12
- inhibition [1]: 4.02%
- inhibition [2]: 4.1%
- inhibition [3]: 5.42%

Structure (SMILES): O=C(/C=C/c1ccc(Cl)c(Cl)c1)NCCCCN1CCCN(C(=O)Nc2ccc(C(F)(F)F)cc2)CC1
- inhibition [1]: 3.18%
- inhibition [2]: 4.68%
- inhibition [3]: 1.09%

Structure (SMILES): CCOc1ccc(C(C)NC(=O)c2ccc(OC)c(Br)c2)cc1OCC (stereo not drawn)
- inhibition [1]: 1.14%
- inhibition [2]: -0.71%
- inhibition [3]: -0.9%

Structure (SMILES): Brc1ccc(Nc2nc(NCC3CCCO3)c3ccccc3n2)cc1 (stereo not drawn)
- inhibition [1]: 24.2%
- inhibition [2]: 22.3%
- inhibition [3]: 8.12%

Structure (SMILES): CN1CCN(CC(=O)Nc2cccc(-c3cccc(-c4nc5cc(C(F)(F)F)ccc5[nH]4)c3)c2)CC1
- inhibition [1]: 3.23%
- inhibition [2]: 2.92%
- inhibition [3]: 3.87%

Structure (SMILES): Cc1nc(C)c(-c2ccc(S(=O)(=O)c3ccc(Cl)cc3)cc2)c(O)c1Br
- inhibition [1]: 4.93%
- inhibition [2]: 4.53%
- inhibition [3]: 4.12%

Structure (SMILES): Cc1ccccc1C1CCN(C2CCC(NC(=O)c3ccc(-c4ccccc4F)o3)CC2)CC1 (stereo not drawn)
- inhibition [1]: 3.69%
- inhibition [2]: 2.49%
- inhibition [3]: 1.85%

Structure (SMILES): CCNc1cc(C(=O)N[C@@H](Cc2ccccc2)[C@H](O)CNC2(Cc3cccc(Cl)c3)CCC2)cc(N2CCCCS2(=O)=O)c1
- inhibition [1]: -0.69%
- inhibition [2]: 0.65%
- inhibition [3]: 2.93%

Structure (SMILES): O=C(Nc1cccc(-c2cccc(-c3nc4cc(C(F)(F)F)ccc4[nH]3)c2)c1)c1ccoc1
- inhibition [1]: 10.4%
- inhibition [2]: 10.1%
- inhibition [3]: 8.15%

Structure (SMILES): CCCNC(=O)Nc1ccc(N(C)c2ccnc(NC3CC3)n2)cc1
- inhibition [1]: 7%
- inhibition [2]: 5.59%
- inhibition [3]: 5.87%

Structure (SMILES): Cc1n[nH]c2cc(Nc3nccc(Nc4ccc(Oc5ccccc5)cc4)n3)ccc12
- inhibition [1]: 11.3%
- inhibition [2]: 7.61%
- inhibition [3]: 6.15%

Structure (SMILES): O=C(NCCCCCN1CCC(c2c[nH]c3ccccc23)CC1)Nc1ccc(Cl)c(Cl)c1
- inhibition [1]: -1%
- inhibition [2]: -1.05%
- inhibition [3]: 1.89%

Structure (SMILES): CN(C)Cc1cccc2nc(-c3csc(Cc4cc(Cl)ccc4OCc4ccccc4)n3)[nH]c12
- inhibition [1]: 6.3%
- inhibition [2]: 3.36%
- inhibition [3]: 1.88%

Structure (SMILES): Cc1cccc2nc(-c3ccc(-c4ccc(CN5CCN(CCO)CC5)cc4)s3)[nH]c12
- inhibition [1]: 10.6%
- inhibition [2]: 8.8%
- inhibition [3]: 7.69%

Structure (SMILES): CC1(CCCCN2CCC(Cc3ccccc3)CC2)C(=O)Nc2ccccc21 (stereo not drawn)
- inhibition [1]: 6.25%
- inhibition [2]: 5.65%
- inhibition [3]: 4.71%

Structure (SMILES): Oc1ccc(-c2nc3c(N4CCN(Cc5ccccc5)CC4)cccc3n2C2CCNCC2)cc1
- inhibition [1]: 3.29%
- inhibition [2]: 7.64%
- inhibition [3]: 2.62%

Structure (SMILES): Cc1cccc(NC(=O)NCc2ccccc2)n1
- inhibition [1]: 1.62%
- inhibition [2]: 1.46%
- inhibition [3]: 2.38%

Structure (SMILES): COc1ccc(-c2nc(NCc3ccccc3)c3cc(OC)c(OC)cc3n2)cc1
- inhibition [1]: 10.8%
- inhibition [2]: 12.1%
- inhibition [3]: 4.38%

Structure (SMILES): Fc1ccc(C2N=C(SCCSC3=NC(c4ccc(F)cc4)C(c4ccc(F)cc4)N3)NC2c2ccc(F)cc2)cc1 (stereo not drawn)
- inhibition [1]: 1.34%
- inhibition [2]: 3.1%
- inhibition [3]: 3.33%

Structure (SMILES): Cc1cccc2nc(-c3ccc(-c4ccc(CN5CCN(CC6CCCN(C)C6)CC5)cc4)cc3)[nH]c12 (stereo not drawn)
- inhibition [1]: 8.82%
- inhibition [2]: 10.8%
- inhibition [3]: 6.25%

Structure (SMILES): CC(=O)Nc1ccc2[nH]cc(C3CCN(CCC4CCN(C(=O)/C=C/c5ccc(Cl)c(Cl)c5)CC4)CC3)c2c1
- inhibition [1]: 8.34%
- inhibition [2]: 7.25%
- inhibition [3]: 5.15%

Structure (SMILES): FC(F)(F)c1ccc2[nH]c(-c3ccc(-c4ccc(CNCc5cnn(-c6ccccc6)n5)cc4)cc3)nc2c1
- inhibition [1]: 2.68%
- inhibition [2]: 0.52%
- inhibition [3]: 0.17%

Structure (SMILES): CS(=O)(=O)CCNCc1ccc(-c2ccc3c(Nc4ccc(Oc5ccccn5)cc4)ccnc3c2)o1
- inhibition [1]: 1.24%
- inhibition [2]: -0.28%
- inhibition [3]: 2.55%

Structure (SMILES): CCNc1cc(C)nc(Nc2ccc(NC(=O)c3c(F)cccc3Cl)cc2)n1
- inhibition [1]: 10.6%
- inhibition [2]: 11%
- inhibition [3]: 2.56%

Structure (SMILES): CCc1c[nH]c2c(N3CCCCC3=O)cc(C(=O)N[C@@H](Cc3ccccc3)[C@H](O)CNCc3cccc(OC)c3)cc12
- inhibition [1]: -0.8%
- inhibition [2]: -2.31%
- inhibition [3]: 0.87%

Structure (SMILES): O=C(NCCSCc1c(F)cccc1Cl)c1cnc2c(c1)nc(-c1c[nH]c(-c3ccccc3)n1)n2CCc1c[nH]cn1
- inhibition [1]: 2.77%
- inhibition [2]: 2.22%
- inhibition [3]: 0.97%

Structure (SMILES): CCCCCCN1CCN(Cc2cccc(NC(=O)c3ccc(Cl)c(Cl)c3)c2)CC1
- inhibition [1]: 5.8%
- inhibition [2]: 6.59%
- inhibition [3]: 4.85%

Structure (SMILES): Brc1ccc(C=NNc2nc3ccccc3[nH]2)cc1
- inhibition [1]: 6.61%
- inhibition [2]: 4.26%
- inhibition [3]: 2.59%

Structure (SMILES): NC1=NC(Cc2ccccc2)(c2ccncc2)C(=O)N1CCCc1ccccc1 (stereo not drawn)
- inhibition [1]: 3.32%
- inhibition [2]: 3.32%
- inhibition [3]: 2.03%

Structure (SMILES): COc1c(C2CCN(CCCCNC(=O)c3ccc(-c4ccc(Cl)cc4)c(O)c3)CC2)ccc2c1CCCC2
- inhibition [1]: 2.96%
- inhibition [2]: 2.6%
- inhibition [3]: 0.11%

Structure (SMILES): Cc1cc(Cc2ccc(S(=O)(=O)c3cc4c(cc3O)CCN(C)CC4)cc2)ccc1Cl
- inhibition [1]: -0.06%
- inhibition [2]: 2.07%
- inhibition [3]: 0.31%

Structure (SMILES): c1ccc2c(c1)ncn2-c1ccnc(Nc2ccncc2)n1
- inhibition [1]: 6.4%
- inhibition [2]: 6.42%
- inhibition [3]: 6.75%

Structure (SMILES): CCOC(=O)N1CCN(CCCCNc2c3ccc(Cl)cc3nc3ccc(OC)cc23)CC1
- inhibition [1]: 10.8%
- inhibition [2]: 9.69%
- inhibition [3]: 7.38%

Structure (SMILES): CN(C)CCN(C)Cc1ccc(-c2cccc(NC(=O)c3cccc(C#N)c3)c2)cc1
- inhibition [1]: 15.4%
- inhibition [2]: 10.9%
- inhibition [3]: 8.24%

Structure (SMILES): O=C(NC1CCCCCC1)[C@@H]1CCCN1C(=O)c1ccc(O)c(-c2ccc(Cl)c(Cl)c2)c1
- inhibition [1]: 0.09%
- inhibition [2]: 2.12%
- inhibition [3]: -1.06%

Structure (SMILES): Cc1cc(-c2ccc(NC(=O)c3coc4ccc(N5CC(C)N(C)C(C)C5)cc34)cc2C)cc(C)n1 (stereo not drawn)
- inhibition [1]: 2.55%
- inhibition [2]: 3.78%
- inhibition [3]: 1.55%

Structure (SMILES): Clc1ccc(-c2[nH]c3ccccc3c2CN2CCC(N3CCCCC3)CC2)cc1
- inhibition [1]: 15.2%
- inhibition [2]: 14.7%
- inhibition [3]: 15.2%

Structure (SMILES): CN(Cc1ccc(-c2ccc(C(F)(F)F)cc2)cc1)C(=O)Cn1c(CCc2cccc(F)c2F)nc(=O)c2ccc(N3CCN(CCN4CCCCC4)CC3)nc21
- inhibition [1]: 7.76%
- inhibition [2]: 7.16%
- inhibition [3]: 3.71%

Structure (SMILES): COc1ccc(Nc2ncc3c(-c4cccc(NC(=O)Cc5cccc(O)c5)c4)c[nH]c3n2)cc1OC
- inhibition [1]: -1.87%
- inhibition [2]: 1.51%
- inhibition [3]: 3.39%

Structure (SMILES): Cc1cccc(Nc2nc(C)cc(N3CCCN(CC4CCCCC4)CC3)n2)c1
- inhibition [1]: -2.84%
- inhibition [2]: 1.98%
- inhibition [3]: -0.15%

Structure (SMILES): COC[C@H]1CCCN1Cc1ccc(-c2ccc(-c3nc4ccccc4[nH]3)s2)cc1
- inhibition [1]: 2.15%
- inhibition [2]: 1.84%
- inhibition [3]: 1.25%

Structure (SMILES): CCCCN(CCCC)Cc1cc2ccccc2cc1O
- inhibition [1]: 3.46%
- inhibition [2]: 4.13%
- inhibition [3]: -0.3%

Structure (SMILES): COc1cc2nc(-c3ccccc3)nc(N3CCN(C(=O)c4ccco4)CC3)c2cc1OC
- inhibition [1]: 13.7%
- inhibition [2]: 8.22%
- inhibition [3]: 7.06%

Structure (SMILES): Cc1cccc2nc(-c3cccc(-c4ccc(NC(=O)C5CCN(C)CC5)cc4)c3)[nH]c12
- inhibition [1]: 5.38%
- inhibition [2]: 2.27%
- inhibition [3]: 7.2%

Structure (SMILES): CCN(CC)CCc1ccc2c(=O)cc(CCc3cccc(F)c3F)n(CC(=O)N(C)Cc3ccc(-c4ccc(C(F)(F)F)cc4)cc3)c2c1
- inhibition [1]: 5.18%
- inhibition [2]: 5.23%
- inhibition [3]: 3.78%

Structure (SMILES): COc1cccc(NC(=O)c2ccc(NCCCN3CC(C)CC(C)C3)c([N+](=O)[O-])c2)c1 (stereo not drawn)
- inhibition [1]: 6.83%
- inhibition [2]: 2.93%
- inhibition [3]: 3.43%
